The campaign covered roughly 2,400 compounds. About 220 (9.2%) were called active.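 The calls were made as follows: active = signal change above the mean of dofetilide-free buffer controls plus 3 SD, so a positive margin; inactive = the rest.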 For the sample, actives were picked, then their nearest neighbours and some compounds at random.

The nature of this assay: nonspecific flux effects in parental CHO-K1, confirmation, counter-screen for hERG block protection project, cell-based, CHO-K1 parental line, FluxOR thallium flux (AID 1839).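 Also: compounds applied alone with no dofetilide to cells lacking hERG.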 To be noted: CHO-K1 parental cells, FluxOR thallium flux fluorescence; at 10 µM. For orientation: The purpose of a counterscreen is to sort out artefacts and off-target activity.
`CCOC(=O)C1C(c2ccccc2)C(C(=O)OCC)C1c1ccccc1` (configuration not stated): the signal change vs control minus 3*SD hit threshold (margin above threshold, higher = more increase) was -27.3% (inactive).
As for `O=C(Nc1ccc2[nH]c(=S)sc2c1)Nc1ccccc1F`, the figure is -39.7% (inactive).
As for `C/C(=N\Nc1nc(C)c(C)s1)c1ccc([N+](=O)[O-])cc1`, the figure is -17.3% (inactive); as for `O=C(NC(=S)Nc1ccccc1F)c1ccc(Br)o1`, 23% (active).
With `CCc1cccc(C)c1NC(=O)C1=C(C(=O)O)CCCC1`, the signal change vs control minus 3*SD hit threshold (margin above threshold, higher = more increase) is -33.6% (inactive).
Take `S=c1[nH]cnc2scc(-c3ccccc3)c12`: the signal change vs control minus 3*SD hit threshold (margin above threshold, higher = more increase) is -3.2% (inactive).
As for `COc1ccc(C(CC(=O)N2CCOCC2)c2c(O)cc(OC)cc2OC)cc1` (configuration not stated), the figure is -27.3% (inactive).
Turning to `CCOC(=S)NC(=O)c1sc2ccccc2c1Cl`, the signal change vs control minus 3*SD hit threshold (margin above threshold, higher = more increase) is 3% (active).
For `CNC(=S)N/N=C/c1cc(Br)cc(Br)c1O`, the signal change vs control minus 3*SD hit threshold (margin above threshold, higher = more increase) was -14.8% (inactive).
The result for `CCCCCCCC/C=C\CCCCCCCC(=O)O` reads -20.7% (inactive); that for `COc1cccc(-c2nnc(Nc3nc4c(F)cccc4s3)o2)c1`, -7.5% (inactive); that for `Cc1ccc(/C=N/NC(=O)c2cc(C)oc2C)o1`, -22.9% (inactive).
As for `COc1ccc(-c2cc(C(=O)N3CCCC3)no2)cc1OC`, the figure is -5.8% (inactive).
As to `COc1ccc(NC(=S)NC(NC(=O)c2cccc3ccccc23)C(Cl)(Cl)Cl)c([N+](=O)[O-])c1` (configuration not stated), the signal change vs control minus 3*SD hit threshold (margin above threshold, higher = more increase) was -33.1% (inactive).
The result for `CCNC(=S)Nc1nc2c(cc1C(=O)OCC)CCCC2` reads -12.5% (inactive); that for `Cc1nn(-c2ccccc2)c(N2CCCC2)c1/C=N/O`, -24.6% (inactive).
As for `CC(C)(C)NC(=O)C(=O)NNC(=O)c1ccc(C(C)(C)C)cc1`, the figure is 1.9% (active); as for `Cc1c(N2C(=O)/C(=C\c3ccccc3O)SC2=S)c(=O)n(-c2ccccc2)n1C`, 7.5% (active).
The result for `Cc1ccc(N2CCN(C(=O)N3CCCC3)CC2)cc1C` reads -15.1% (inactive); that for `O=C(O)CN1C(=O)c2ccc(Oc3ccc4c(c3)C(=O)N(CC(=O)O)C4=O)cc2C1=O`, -18.4% (inactive).
`O=C(NNC(=O)c1ccc(Cl)cc1Cl)c1cnccn1`: the signal change vs control minus 3*SD hit threshold (margin above threshold, higher = more increase) is -29% (inactive).
As for `O=C(O)c1cc(NN=C2c3ccccc3-c3ccccc32)ccc1Cl`, the figure is 3.2% (active).
The result for `CCOc1cc(/C=C2/C(=O)ON=C2C)ccc1O` reads -38.8% (inactive).
With `CN(C)S(=O)(=O)c1cc(NC2CC(=O)N(c3ccc(F)cc3)C2=O)ccc1Cl` (configuration not stated), the signal change vs control minus 3*SD hit threshold (margin above threshold, higher = more increase) was -30.5% (inactive).
For `CCOc1ccc2nc(N3C(=O)/C(=C/c4ccc(Cl)cc4)NC3=S)sc2c1`, the signal change vs control minus 3*SD hit threshold (margin above threshold, higher = more increase) is -25% (inactive).
As for `Cc1cccc(/C=C2/S/C(=N/N=C3\CC4CCC3(C)C4(C)C)NC2=O)c1` (configuration not stated), the figure is -12.4% (inactive); as for `CCOc1ccccc1NC(=O)C(=O)CC(=O)c1ccc(OC)cc1`, -20.6% (inactive).
The result for `CC(C)CC(=O)Nc1nc(=S)ss1` reads -30.3% (inactive); that for `O=C(Cn1cncn1)c1ccccc1Br`, -37.9% (inactive); that for `COc1ccc(CCNC(=O)CSc2ccc3nnc(CCNC(=O)c4ccccc4)n3n2)cc1OC`, -23.3% (inactive).
As for `O=C(O)CCCCCNc1nc(=S)[nH]c2ccccc12`, the figure is -17.7% (inactive).
In the case of `CC1CCc2c(sc3[nH]c(=S)n(C)c(=O)c23)C1` (configuration not stated), the signal change vs control minus 3*SD hit threshold (margin above threshold, higher = more increase) was 23.8% (active).
The result for `COc1nnc(-c2ccc(C)c(S(=O)(=O)NC(C)(C)CO)c2)c2ccccc12` reads -25.8% (inactive); that for `C=CCn1c(=S)[nH]c2nc3c(cc2c1=O)CCCC3`, -15.7% (inactive).
As for `COC(=O)c1sccc1NC(=S)N1CCN(C)CC1`, the figure is -34.3% (inactive); as for `CC12CCC(C/C1=N\N=C1\NC(=O)/C(=C\c3ccc(Cl)cc3)S1)C2(C)C` (configuration not stated), -20.2% (inactive).
Take `Cc1ccc(Nc2nc(-c3cccs3)cs2)nc1`: the signal change vs control minus 3*SD hit threshold (margin above threshold, higher = more increase) is -32.7% (inactive).
The result for `COc1cc(CNn2nnnc2N)ccc1OCC(=O)NC(C)(C)C` reads -34.7% (inactive); that for `CC(C)(C)C1(O)CC(C(F)(F)F)=NN1C(=O)Cc1ccc([N+](=O)[O-])cc1` (configuration not stated), -27% (inactive).
As for `COc1ccc(C(=O)NNC(=O)C(=O)Nc2cccc3ccccc23)cc1`, the figure is 12.2% (active); as for `CCCCCCC12CCC(C(=O)O)(CC1)CC2`, -8.9% (inactive).
As for `CCN(CC)S(=O)(=O)c1cc(OC)ccc1N=Nc1ccc(O)c2ncccc12`, the signal change vs control minus 3*SD hit threshold (margin above threshold, higher = more increase) was 5.8% (active).
For `O=C(NC(=S)N1CCCC(C(F)(F)F)C1)c1ccc(F)cc1` (configuration not stated), the signal change vs control minus 3*SD hit threshold (margin above threshold, higher = more increase) is 4.7% (active).
As for `CCc1nnc(NC(=O)c2c(C)nn(-c3ccccc3)c2Cl)s1`, the figure is -14.1% (inactive); as for `COc1ccc(C(=O)CC(=O)C(=O)Nc2ccccc2C(F)(F)F)cc1`, -24.1% (inactive); as for `CC(NC(=O)CCNC(=O)c1ccco1)c1ccc(F)cc1` (configuration not stated), -35.2% (inactive).
On to `O=C(COC(=O)c1cc(Br)ccc1O)Nc1cccnc1Cl`, for which the signal change vs control minus 3*SD hit threshold (margin above threshold, higher = more increase) was -24.7% (inactive).
Turning to `COc1ccccc1C(=O)NNC(=S)NC(=O)c1sc2ccccc2c1Cl`, the signal change vs control minus 3*SD hit threshold (margin above threshold, higher = more increase) is -27.2% (inactive).
In the case of `Cc1ccccc1NP(=O)(c1ccccc1)c1nc2ccccc2s1` (configuration not stated), the signal change vs control minus 3*SD hit threshold (margin above threshold, higher = more increase) was -31.9% (inactive).
The result for `CCCn1c(O)c(N=NC(=O)c2ccco2)c2ccccc21` reads 29.8% (active).
Regarding `CC(C)CC(=O)Nc1ccc2c3c(cccc13)CC2`, the signal change vs control minus 3*SD hit threshold (margin above threshold, higher = more increase) was -19.8% (inactive).
On to `Cc1ccccc1C(=O)NNC(=O)C(=O)Nc1cccc(Cl)c1C`, for which the signal change vs control minus 3*SD hit threshold (margin above threshold, higher = more increase) is -1.4% (inactive).
The result for `Cc1cc2c(cc(C(=O)OC(C(=O)NCc3ccco3)C(C)C)n2C)o1` (configuration not stated) reads -12.7% (inactive).
The result for `CCCSc1cc(NCCOC(C)=O)c([N+](=O)[O-])c2nonc12` reads -28.6% (inactive).
As for `CCCn1nnnc1SCC(=O)Nc1nnc(CC)s1`, the figure is -22.9% (inactive).
With `CNC(=O)c1ccc(NC(=O)CN2c3cccc4cccc(c34)S2(=O)=O)cc1`, the signal change vs control minus 3*SD hit threshold (margin above threshold, higher = more increase) is -22% (inactive).
Regarding `Cc1cc(C)nc(SCc2nnc(SCC(=O)Nc3nc(-c4ccccc4)cs3)n2-c2ccccc2)n1`, the signal change vs control minus 3*SD hit threshold (margin above threshold, higher = more increase) is -32% (inactive).
The result for `CCOC(=O)c1n[nH]n2c1nc(=S)c1ccccc12` reads 12.1% (active); that for `O=C(Nc1cccnc1)c1ccc(COc2cc(Cl)ccc2Cl)o1`, -33.5% (inactive); that for `Cc1ccc(-c2csc(=S)[nH]2)cc1`, 59.2% (active).
Regarding `Cc1cccc(N/C(N)=N/c2nc(C)cc(=O)[nH]2)c1`, the signal change vs control minus 3*SD hit threshold (margin above threshold, higher = more increase) is -33% (inactive).
For `CCOc1ccccc1NC(=S)NC(=O)c1ccco1`, the signal change vs control minus 3*SD hit threshold (margin above threshold, higher = more increase) was -16.7% (inactive).
Regarding `CC(=O)c1c(C)c2c(n1CCN(C)C)CCCC2`, the signal change vs control minus 3*SD hit threshold (margin above threshold, higher = more increase) was -15.9% (inactive).
The result for `Cn1c(=O)c2c(nc(Cl)n2CC(=O)N2CCCCC2)n(C)c1=O` reads -27.9% (inactive).
As to `O=c1c2cc(Cl)ccc2nc(-c2ccccc2)n1O`, the signal change vs control minus 3*SD hit threshold (margin above threshold, higher = more increase) was -7.8% (inactive).
Take `CC(C)COc1ccc(-c2nn(-c3ccccc3)cc2C(=O)Nc2nccs2)cc1`: the signal change vs control minus 3*SD hit threshold (margin above threshold, higher = more increase) was -25.4% (inactive).
The result for `CCCn1c(=S)[nH]c2sc3c(c2c1=O)CCCC3` reads 32.1% (active).

(Values after PubChem BioAssay AID1839 (Johns Hopkins Ion Channel Center, 2009).)
